VACV mCherry inh: qHTS for Stage-Specific Inhibitors of Vaccinia Orthopoxvirus: mCherry Reporter Primary qHTS. Vaccinia virus mCherry reporter infection, fluorescence. Potency, µM (highest dose often 36.5 µM), usual class: inhibitors. 310,000 compounds, 0.63% hits; calls by dose curve; tested in A549 cells; note: nearly all actives have a fitted effect of over 35% in size
AmpC inh no detg: qHTS Inhibitors of AmpC Beta-Lactamase (assay without detergent); P00811; AmpC nitrocefin hydrolysis, absorbance 480 nm, 0.0001% Triton; Potency, µM (titrated, usually from 57.1 µM), actives largely listed as inhibitors; 330,000 compounds, 0.52% hits; AID 485341, 2010; note: nearly all actives have a fitted effect of over 20% in size
Target sequence (P00811 whole entry, looked up): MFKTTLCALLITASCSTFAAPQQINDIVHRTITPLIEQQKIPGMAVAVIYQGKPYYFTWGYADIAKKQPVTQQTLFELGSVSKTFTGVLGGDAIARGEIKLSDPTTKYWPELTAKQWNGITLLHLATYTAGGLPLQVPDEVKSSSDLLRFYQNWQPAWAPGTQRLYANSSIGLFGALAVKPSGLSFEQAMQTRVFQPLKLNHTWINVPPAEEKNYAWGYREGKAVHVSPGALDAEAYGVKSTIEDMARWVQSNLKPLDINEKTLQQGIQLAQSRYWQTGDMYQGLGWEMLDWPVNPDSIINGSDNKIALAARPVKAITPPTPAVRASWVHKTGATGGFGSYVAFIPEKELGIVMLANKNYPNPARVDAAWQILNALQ
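20 mM phosphate pH 7.0 + 0.01% (detergent screen) or 0.0001% Triton X-100; 5.3 nM AmpC reagent; cpd preinc 15 min RT; nitrocefin (800 uM stock) to start; A480 q20 s × 4 min; Activity was normalised to no-enzyme and no-compound control wells.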
Vaccinia Venus: qHTS for Stage-Specific Inhibitors of Vaccinia Orthopoxvirus: Venus Reporter Primary qHTS; AID 720580, 2013; Vaccinia virus Venus reporter expression, fluorescence; 330,000 compounds, 0.46% hits; Potency, µM (titrated, usually from 36.5 µM), hits mostly inhibitors; calls by dose curve; tested in A549 cells; note: nearly all actives have a fitted effect of over 30% in size
AmpC inh detg: qHTS Inhibitors of AmpC Beta-Lactamase (assay with detergent); 370,000 compounds, 0.041% hits; AID 485294, 2010; AmpC hydrolysis of nitrocefin, absorbance 480 nm, 0.01% Triton; Potency, µM (titrated, usually from 114 µM), usual class: inhibitors; note: nearly all actives have a fitted effect of over 25% in size
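20 mM phosphate pH 7.0 + 0.01% (detergent screen) or 0.0001% Triton X-100; 5.3 nM AmpC reagent; cpd preinc 15 min RT; nitrocefin (800 uM stock) to start; A480 q20 s × 4 min; Activity was normalised to no-enzyme and no-compound control wells.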
Numbers stand for hits; . = inactive; ? = inconclusive; / = no result given; [ ] = another dose, or the depositor's remark. The list is not random: actives were taken first. Their share in the collection is about 1.1%. Unless noted, calls come from the whole dose curve; as a rule, active = well fitted curve in the direction sought with a large enough effect; inconclusive = small, poorly fitted or top-dose-only effect, or another doubt; inactive = no such curve, though single readings can be large; an effect the other way counts as inactive or inconclusive.

SMILES | VACV mCherry inh | AmpC inh no detg | Vaccinia Venus | AmpC inh detg
CN(C)c1ccc(/C=C/c2cc3ccccc3cn2)cc1 | . | / | . | /
O=C(Nc1cnn(Cc2ccc(Cl)c(Cl)c2)c1)C12CC3CC(CC(C3)C1)C2 | 17.8µM | . | ? | .
Cc1c(N/N=C(\C#N)C(=O)c2ccc(Cl)cc2)c(=O)n(-c2ccccc2)n1C | 11µM | . | ? | .
Clc1cccc(Cl)c1CON/C=N/c1ncnc2sccc12 | / | 1.1µM | ? | .
O=C(COc1ccccc1C(=O)Nc1cccnc1)Nc1ccc(Br)cc1 | . | / | . | /
COc1cc(/C=N/NC(=O)CSc2cc(C)c(Br)cc2C)ccc1O | / | . | / | .
O=[N+]([O-])c1cc(/C=N\Nc2nc(-c3ccccc3)cs2)ccc1O | ? | 25µM | . | .
COc1ccc2[nH]c3c(c2c1)CCN1C(=O)C(CC(=O)NCCc2ccccn2)C[C@H](C(=O)N2CCCCC2)[C@@]31CCc1ccccc1 (stereo partly specified) | ? | . | . | /
COCCCNc1ncnc2sc(C(=O)N3CCCCC3)c(C)c12 | . | / | . | /
COC(=O)c1c(OCc2ccccc2)cc(=O)n2c1CCN(Cc1cccc(C)n1)CC2 | . | / | . | /
CCOc1ccc(CCN2C(=S)N([C@@H](CC(C)C)CN3CCCC3CN3C(=S)NC[C@@H]3Cc3ccc(O)cc3)C[C@@H]2Cc2ccccc2)cc1 (stereo partly specified) | . | / | ? | /
COc1ccc(C=CC(=O)c2ccc(OC)c(OC)c2)cc1O | ? | / | 10µM | /
O=c1c(Cc2ccccc2)c(O)c2cccc3c4c(n1c23)CCCC4 | . | 7.9µM | . | .
COc1ccc(C(=O)NC(=S)Nc2ccc(S(N)(=O)=O)cc2)cc1 | . | . | . | .
CC(=O)c1ccc(NC(=O)CC2Nc3cccc4cccc(c34)NC2=O)cc1 (stereo unspecified) | ? | 16µM | ? | ?
O=C(Nc1ccc(S(=O)(=O)Nc2nccs2)cc1)c1ccc(F)c(S(=O)(=O)N2CCOCC2)c1 | / | 7.9µM | / | ?
Cc1ccc(-c2nc3cccnc3s2)cc1NS(=O)(=O)c1ccc2c(c1)OCCO2 | . | . | . | .
O=C(C[N+]1(CC(O)c2ccccc2)CCOCC1)c1ccccc1 (stereo unspecified) | . | / | . | /
CCOC(=O)c1cccc(Nc2nc(-c3cccnc3)nc3ccccc23)c1 | / | . | 22µM | .
Cc1nc2sccn2c1CN1CCOc2ccc(CN3CCN(c4ccc(F)cc4)CC3)cc2C1 | . | / | . | /
Cc1ccc(C(=O)Nc2cccc(-c3nc(CNC(=O)c4ccc5ccccc5n4)c(C)o3)c2)s1 | . | / | . | /
CCCNC(=O)Cn1sc2nc(C)cc(C)c2c1=O | . | ? | . | 79.4µM
COc1cc(=O)n2c(c1C(=O)NCc1ccc3c(c1)OCO3)CCN(C(=O)c1ccccc1F)CC2 | . | / | . | /
NC(=S)NN=C1CCCCCCCCC1 | 20µM | / | ? | /
CN1C(=O)C(=Cc2cccnc2)C(=O)N(C)C1=O | . | . | . | .
SMILES | VACV mCherry inh | AmpC inh no detg | Vaccinia Venus | AmpC inh detg
Cc1ccc(CN2[C@H](C)[C@H](c3ccccc3)OCCS2(=O)=O)cc1 | . | / | . | /
COc1cc(-c2ccc3c(=O)c4ccccc4n(C)c3c2)cc(OC)c1OC | . | . | ? | .
CCCCCNC(=O)Cc1cc(=O)[nH]c(=O)[nH]1 | . | 50µM | . | ?
O=C(c1cnsn1)N1CCOc2ccc(C(O)C(c3ccccc3)c3ccccc3)cc2C1 (stereo unspecified) | . | / | . | /
CN(CC(=O)Nc1ccc(F)cc1)C(=O)COc1ccccc1Cc1ccccc1 | . | 35µM | ? | .
CC1=C(C(=O)OC(C)C)C(c2ccncc2)n2ncnc2N1 (stereo unspecified) | / | / | . | .
CCn1c(-c2ccccc2F)nc2cc(NC(C)=O)cc(C(=O)NC(c3ccccn3)C(F)(F)F)c21 (stereo unspecified) | . | / | . | /
CCC(O)CNC(=O)c1cnn(-c2ncc3c(n2)-c2ccccc2CCC3)c1C1CC1 (stereo unspecified) | . | / | . | /
COc1ccc(CN2CCOc3ccc(CN4CCC(O)CC4)cc3C2)c(OC)c1OC | . | / | . | /
CC1CN(CC(=O)NCCc2ccncc2)Cc2ccccc2O1 (stereo unspecified) | . | / | . | /
CC(C)c1ccc(NC(=O)Nc2nc(C(N)c3ccccc3)cs2)cc1 (stereo unspecified) | . | / | ? | /
Cc1ccc(N/N=C(\C#N)C(N)=S)c(C)c1 | . | 3.5µM | . | .
CCc1ccc(N(C(C)=O)C2C=CS(=O)(=O)C2)cc1 (stereo unspecified) | / | 0.16µM | / | .
CC1CN(CC(=O)NCCC2COc3ccccc3O2)Cc2cc(Cl)ccc2O1 (stereo unspecified) | . | / | . | /
CCN(CC)S(=O)(=O)c1cccc(-c2nnc(SCc3nc4ccccc4s3)o2)c1 | / | . | 28µM | .
NC(=S)N/N=C/c1cccc(Br)c1 | ? | . | 0.89µM | .
O=c1oc2ccccc2c2oc3cc(O)c(O)cc3c12 | ? | 14.1µM | . | .
Cc1cccc(Nc2nc(N)c([N+](=O)[O-])c(N3CC(C)OC(C)C3)n2)c1 (stereo unspecified) | / | . | / | .
COc1cc2nc(CN3CC=C(c4ccccc4)CC3)[nH]c(=O)c2cc1OC | 5.6µM | / | ? | /
Cc1ccccc1N=Nc1ccc(O)c2ncccc12 | 3.55µM | . | ? | .
CCc1ccc(S(=O)(=O)/N=C2\C=C(Nc3cccc(C(=O)O)c3)C(=O)c3ccccc32)cc1 | ? | . | . | .
O=C(N/N=C/c1ccc([N+](=O)[O-])s1)c1ccncc1 | ? | . | 11µM | .
Cc1ccc2nc3sc(C(=O)N4CCCc5ccccc54)c(N)c3cc2c1 | / | . | / | .
O=C(Nc1nc2c(F)cc(F)cc2s1)c1ccc([N+](=O)[O-])o1 | 13µM | . | 10µM | .
O=C(CSC1=NS(=O)(=O)c2ccccc21)Nc1ccccc1 | 13µM | . | 10µM | ?
SMILES | VACV mCherry inh | AmpC inh no detg | Vaccinia Venus | AmpC inh detg
CN(CC(=O)Nc1cccc(F)c1)C(=O)c1cc(-c2ccco2)nc2ccccc12 | . | 18µM | . | .
COc1ccc(CNC[C@@H](CCCCN(C)Cc2ccc(OC)cc2)N2C[C@H](c3ccccc3)N(CCc3ccc(Cl)c(Cl)c3)C(=O)C2=O)cc1 | ? | . | 22µM | .
COc1ccc(CN2CCC3(CCC(CNC(=O)c4ccnn4C)O3)CC2)c(C)c1C (stereo unspecified) | . | / | . | /
COc1ccc(-c2cc3nc(-c4ccccc4)cc(N4CCCC(O)C4)n3n2)cc1 (stereo unspecified) | 12.6µM | . | ? | .
Cc1ccc(NS(=O)(=O)c2cc3c4c(cccc4c2)C(=O)NC3=O)cc1C | 13µM | . | 10µM | .
CCN(CC)S(=O)(=O)c1ccc(Cl)c(NC(=S)NC(=O)C2CCCC2)c1 | / | . | / | .
NC1=NC[C@H](CC2CCCCC2)N1CCc1cc(C(F)(F)F)cc(C(F)(F)F)c1 | ? | . | 10µM | .
CC(=O)Nc1ccccc1-c1nc(CNC(=O)c2ccc(C)cc2)c(C)o1 | . | / | . | /
CN(C)c1ccc(N=Nc2ccc(/C=C/c3ccnc4ccccc34)cc2)cc1 | . | / | . | /
COc1ccc2nc(NC(=O)c3ccc([N+](=O)[O-])o3)sc2c1 | ? | . | ? | .
